The results in this text go back to PubChem BioAssay (Tox21).

Values without a mark were called inactive. Inconclusive results are not listed. Calls of active or inactive are those of the source. Unless noted, calls come from the whole dose curve; as a rule, active = well fitted curve in the direction sought with a large enough effect in the repeat runs; inconclusive = weak or mixed curves; inactive = no such curve, though single readings can be large; an effect the other way counts as inactive or inconclusive.

The nature of test [1]: qHTS RealTime-Glo MT Cell Viability Assay in HEK293 cells - 0 hour (AID 1224880). Note: top concentration of the series differs between compounds; nearly all actives have a fitted effect of over 45% in size. A digest of the protocol:
(§1)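 Tox21 screen in HEK293 using RealTime-Glo MT chemistry, with cells and reagent co-dispensed. Luminescence proportional to viable cell number was captured at intervals during 40 h compound exposure at 37 C.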
Background: qHTS replaces the single test concentration by a dilution series.

The nature of test [2]: A CellTox Green Cytotoxicity Assay to monitor cytotoxicity in HepG2 cells - 0 hour (AID 1224882). Note: nearly all actives have a fitted effect of over 35% in size. A digest of the protocol: (§2)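 Nonlytic assay: viable cells exclude the dye, so fluorescence scales with cell death. HepG2 at 600 cells/well, compounds added after 5 h, signal read across 40 h.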
A short description of test [3]: A CellTox Green Cytotoxicity Assay to monitor cytotoxicity in HepG2 cells - 32 hour (AID 1224883). Note: nearly all actives have a fitted effect of over 50% in size. Note: potency is the fitted concentration of half-maximal effect. A digest of the protocol: as §2
Test [4] is described as follows: A CellTox Green Cytotoxicity Assay to monitor cytotoxicity in HEK293 cells - 8 hour (AID 1224884). Note: nearly all actives have a fitted effect of over 35% in size. A digest of the protocol: (§3)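 Seeding of HEK293 cells together with cytotoxicity dye preceded a 5 h incubation at 37 C/5% CO2. Test compounds in DMSO were then added and fluorescence monitored across 40 h.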
The nature of test [5]: A CellTox Green Cytotoxicity Assay to monitor cytotoxicity in HEK293 cells - 16 hour (AID 1224888). Note: nearly all actives have a fitted effect of over 35% in size. In outline:
as §3

Test [6] is described as follows: qHTS RealTime-Glo MT Cell Viability Assay in HepG2 cells - 0 hour (AID 1224889). Note: nearly all actives have a fitted effect of over 50% in size. In outline: (§4)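 Tox21 10K library screened in qHTS format on HepG2 cells carrying RealTime-Glo reagents. Compounds were added after a 5 h preincubation, and the luminescent signal from continuous culture was measured repeatedly during 40 h treatment.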
Test [7] is described as follows: A CellTox Green Cytotoxicity Assay to monitor cytotoxicity in HepG2 cells - 8 hour (AID 1224890). Note: nearly all actives have a fitted effect of over 45% in size. A digest of the protocol:
as §2

The nature of test [8]: qHTS assay to identify small molecule antagonists of the estrogen receptor alpha (ER-alpha) signaling pathway using the BG1 cell line in the presence of 0.1 nM 17-beta-estradiol - cell viability counter screen (AID 1259241). Note: nearly all actives have a fitted effect of over 40% in size. In outline:
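Cytotoxicity counter-screen: live-cell protease activity measured by fluorescence (30 min reagent step) in the same wells. Cells were VM7Luc4E2 with endogenous ER-alpha and ERE-driven luciferase, treated 22 hr at 37C alongside 0.1 nM 17beta-estradiol final.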

Test [9] is described as follows: qHTS assay to identify small molecule antagonists of the androgen receptor (AR) signaling pathway using the MDA cell line in the presence of 0.5 nM R1881 - cell viability counter screen (AID 1259242). Note: nearly all actives have a fitted effect of over 45% in size. In outline:
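R1881 at 0.5 nM final stimulated MDA-kb2 cells during 16 hr compound treatment at 37C. Cytotoxicity read: CellTiter-Fluor fluorescence after 30 min.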

A short description of test [10]: qHTS assay to identify small molecule phospholipidosis (PLD) inducers (AID 1259344; active = well fitted curve in the direction sought with a large enough effect; an effect the other way counts as inactive or inconclusive). A digest of the protocol: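 Phospholipidosis is scored by imaging LipidTOX-stained pits in HepG2 cells exposed to compound for 24 h at 37 C; pit counts and integrated intensities per well and per cell serve as outputs.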
Test [11] can be described thus: qHTS assay to identify small molecule HDAC inhibitors (AID 1259364). Note: potency is the fitted concentration of half-maximal effect.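 Note: wild-type HCT-116 cells with endogenous class I/II HDAC activity; nearly all actives have a fitted effect of over 45% in size.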 In outline: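 Relative class I and II HDAC activity is taken from the luminogenic signal in HCT-116 cells, with compound exposure 2 hr and reagent development 30 min at room temperature.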
A short description of test [12]: qHTS assay to identify small molecule HDAC inhibitors - cell viability counter screen (AID 1259365). Note: series mostly up to about 92 µM; nearly all actives have a fitted effect of over 50% in size. In outline: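 CellTiter-Glo luminescence (30 min, room temperature) reported viability after a 2 h compound exposure at 37 C. Cells: wild-type HCT-116, 1,500 per well, seeded the night before.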
A short description of test [13]: qHTS assay to identify small molecule agonists of the sonic hedgehog signaling (Shh) pathway - cell viability counter screen (AID 1259366). Note: nearly all actives have a fitted effect of over 50% in size. Note: potency is the fitted concentration of half-maximal effect. A digest of the protocol: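 Cytotoxicity counter screen: CellTiter-Fluor reagent added after 23 h compound exposure, then 1 h at 37C and fluorescence read. Cells were 3T3 Gli1-Luc, seeded 2,000 per well and dosed 4 h post-plating.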

Test [14] can be described thus: qHTS assay to identify small molecule antagonists of the sonic hedgehog signaling (Shh) pathway - cell viability counter screen (AID 1259367). Note: nearly all actives have a fitted effect of over 55% in size. A digest of the protocol:
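Cells: 3T3 Gli1-Luc, 2,000/well, 4 hr pre-incubation. Compounds in DMSO, then conditioned medium. Incubation 24 hr, 37C, 5% CO2. CellTiter-Fluor at 23 hr, 1 hr, fluorescence.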

Test [15] in a line: A CellTox Green Cytotoxicity Assay to monitor cytotoxicity in HEK293 cells - 32 hour (AID 1224881). Note: nearly all actives have a fitted effect of over 40% in size. A digest of the protocol: as §3
A short description of test [16]: qHTS RealTime-Glo MT Cell Viability Assay in HepG2 cells - 16 hour (AID 1224885). Note: nearly all actives have a fitted effect of over 50% in size. A digest of the protocol: as §4
In test [17] the target is Estrogen receptor (Homo sapiens) (UniProt P03372). Nature of the test: qHTS assay to identify small molecule antagonists of the estrogen receptor alpha (ER-alpha) signaling pathway using the BG1 cell line in the presence of 0.1 nM 17-beta-estradiol (AID 1259244). Note: nearly all actives have a fitted effect of over 50% in size. In outline: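 VM7Luc4E2; 4xERE-luciferase; 0.1 nM E2 final; 22 h co-incubation, 37C; ONE-Glo luminescence after 30 min at room temperature.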
Chain of Estrogen receptor (Homo sapiens) (P03372 whole entry, looked up): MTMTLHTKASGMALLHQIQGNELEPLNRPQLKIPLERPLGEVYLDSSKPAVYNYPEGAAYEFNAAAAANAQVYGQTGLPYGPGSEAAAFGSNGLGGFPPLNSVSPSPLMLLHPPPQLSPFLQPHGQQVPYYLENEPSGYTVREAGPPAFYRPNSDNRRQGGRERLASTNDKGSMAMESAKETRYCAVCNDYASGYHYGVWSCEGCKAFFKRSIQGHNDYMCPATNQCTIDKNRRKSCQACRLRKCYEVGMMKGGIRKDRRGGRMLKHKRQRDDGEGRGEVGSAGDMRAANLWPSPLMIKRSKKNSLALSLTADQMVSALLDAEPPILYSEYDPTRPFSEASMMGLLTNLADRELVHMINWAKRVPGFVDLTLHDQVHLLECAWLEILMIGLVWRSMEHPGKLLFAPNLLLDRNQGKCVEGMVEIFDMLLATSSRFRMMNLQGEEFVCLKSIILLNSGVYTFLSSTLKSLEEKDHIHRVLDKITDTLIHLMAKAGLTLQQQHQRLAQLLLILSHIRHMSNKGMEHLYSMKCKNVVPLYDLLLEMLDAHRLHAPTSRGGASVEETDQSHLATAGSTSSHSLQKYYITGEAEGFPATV

The nature of test [18]: qHTS RealTime-Glo MT Cell Viability Assay in HEK293 cells - 24 hour (AID 1224886). In outline:
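Luminescence generated by NanoLuc from substrate produced by living HEK293 cells served as the viability signal. Each value reflects the reading at its stated time point during continuous 40 h compound exposure at 37 C.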

Test [19] is described as follows: qHTS RealTime-Glo MT Cell Viability Assay in HEK293 cells - 8 hour (AID 1224887). A digest of the protocol: as §1

Consider `C[C@H](CN1CCCC1)C(=O)c1ccc(C(F)(F)F)cc1`, for which the Potency result in test [1], in test [2], in test [4], in [5], in test [6] and in [7] was “inactive” each time. Moreover, the Potency result in test [8], in [9], in test [10], in test [11], in [13] and in test [14] was “inactive” each time. For the same compound, in test [3], the Potency is 21.3 µM (active). For the same compound, in test [12], the compound was called inactive.

For the compound `CCn1nc(Cc2ccccc2)cc1C1CCN(C[C@H]2C[C@H](N(C)[C@@H](C(=O)O)C(C)C)C[C@@H]2c2cccc(F)c2)CC1`, the Potency result in test [1], in test [15], in test [2], in test [4], in test [5] and in test [6] was “inactive” in each case. In addition, the Potency result in test [7], in [8], in [9], in [17] and in test [11] was “inactive” each time. Besides, the compound was classed as inactive in test [16].

For `c1ccc(CN(Cc2ccccc2)Cc2ccccc2)cc1`, the Potency entry in test [1], in [15], in [2], in test [4], in [18] and in [19] was “inactive” in each case. Moreover, the Potency entry in [5], in [6], in test [7], in test [8], in test [9] and in [11] was “inactive” throughout. For the same compound, the Potency result in [13] and in [14] was “inactive” in each case. Also, the call in [16] and in test [12] was inactive.

For `CC(=O)c1ccc(Cl)c(Cl)c1Cl`, the Potency entry in test [1], in [2], in test [3], in test [4], in test [18] and in test [19] was “inactive” throughout. Also, the Potency result in [5], in [6], in test [7], in test [8], in [9] and in test [17] was “inactive” in each case. Also, the Potency result in test [11], in test [13] and in test [14] was “inactive” throughout. The outcome in [16] and in test [12] was inactive.

`Nc1ccccc1Nc1ccccc1`: the Potency entry in test [1], in test [15], in [2], in [3], in [4] and in test [5] was “inactive” in each case. The Potency result in test [6], in test [7], in test [8], in test [9] and in test [11] was “inactive” in each case. For the same compound, the result in [16] and in test [12] was inactive. Moreover, in [13], the Potency is 68.8 µM (active).

Regarding `O=C1c2ccccc2C(=O)C1c1ccc2ccccc2n1`, the Potency entry in test [1], in test [2], in [3], in test [6], in test [7] and in test [8] was “inactive” throughout. For the same compound, the Potency entry in [9] and in test [13] was “inactive” each time. For the same compound, the call in test [16] and in test [12] was inactive. For the same compound, the Potency in test [11] was 1.91 µM (active).

On to `c1ccc(CCNc2nc(-c3ccccc3)cs2)cc1`, for which the Potency entry in [1], in test [4], in test [18], in test [6], in [8] and in test [9] was “inactive” throughout. Also, the Potency entry in test [17], in [10] and in [13] was “inactive” throughout. In addition, the outcome in test [16] and in [12] was inactive. Moreover, the Potency in [11] is 2.98 µM (active).

Regarding `COc1ccc(C(=O)c2ccc(C)cc2)c(O)c1`, the Potency entry in test [1], in test [15], in test [2], in test [3], in [4] and in test [5] was “inactive” in each case. For the same compound, the Potency result in test [7], in test [8], in test [9], in test [17], in test [10] and in test [13] was “inactive” in each case. In addition, the Potency entry in test [14] was “inactive”. In addition, the compound was classed as inactive in test [16] and in test [12].

With `O=C(OCCOCCOCCOC(=O)c1ccccc1)c1ccccc1`, the Potency result in test [1], in [15], in test [2], in test [4], in test [5] and in [6] was “inactive” in each case. The Potency result in test [7], in test [8], in test [9], in test [17], in [11] and in [13] was “inactive” throughout. In test [14], the Potency result is “inactive”. The compound was called inactive in test [16] and in [12].
